Laboratory results from the antibiotic and cytotoxicity screens of Wong et al. (2023).
Among all 39,000 compounds or so, about 3,300 (8.5%) were called active. The list comes from a sample in which actives are over-represented; it also holds similar structures and randomly drawn compounds.

What follows are compounds tested on HepG2 (assay: cytotoxicity call (relative viability < 0.9)). Conditions: 10 µM.
With C[C@@H]1CN([C@H](C)CO)C(=O)Cc2cc(NS(=O)(=O)c3cn(C)cn3)ccc2O[C@H]1CN(C)C the cytotoxicity call was “inactive”.
For C[C@@H]1CN([C@H](C)CO)C(=O)c2cccc(NS(C)(=O)=O)c2O[C@@H]1CN(C)Cc1ccc(C(=O)Nc2ccccc2N)cc1, the cytotoxicity call was “inactive”.
With C[C@H]1CN([C@@H](C)CO)S(=O)(=O)c2ccc(Br)cc2O[C@@H]1CN(C)C(=O)Nc1ccc2c(c1)OCO2 the cytotoxicity call was “inactive”.
In the case of COC(=O)c1c(CC[C@@H](CO)NC(=O)N2CCC[C@H]2Cn2cc(Cc3ccccc3)nn2)oc(C(C)=O)c1C(=O)OC, the cytotoxicity call is reported as “inactive”.
In the case of C[C@H](CO)N1C[C@H](C)[C@@H](CN(C)Cc2ccc(-c3ccccc3)cc2)Oc2ccc(NC(=O)CCC(F)(F)F)cc2CC1=O, the cytotoxicity call is reported as “inactive”.
For CCCNC(=O)Nc1ccc2c(c1)C(=O)N(C)C[C@@H](OC)[C@@H](C)CN(Cc1ccc(-c3ccccn3)cc1)[C@H](C)CO2, the cytotoxicity call was “inactive”.
With CC(C)NC(=O)N(C)C[C@H]1Oc2ccc(NC(=O)C3CCCCC3)cc2CC(=O)N([C@H](C)CO)C[C@H]1C the cytotoxicity call was “inactive”.
With CC(C)Oc1ccccc1OCc1cnnn1CC(=O)NS(=O)(=O)c1ccccc1OC(F)(F)F the cytotoxicity call was “inactive”.
C[C@H](CO)N1C[C@H](C)[C@@H](CN(C)Cc2ccc(Cl)c(Cl)c2)Oc2ccc(NC(=O)Nc3ccc(F)cc3)cc2CC1=O was tested, and the cytotoxicity call was “active”.
In the case of C[C@@H]1CN([C@H](C)CO)C(=O)c2cccc(NC(=O)Nc3ccc(C(F)(F)F)cc3)c2O[C@@H]1CN(C)C(=O)Nc1ccccc1, the cytotoxicity call is reported as “active”.
In the case of CCCCCCNC(=O)n1cc(F)c(=O)[nH]c1=O, the cytotoxicity call is reported as “active”.
In the case of Nc1ncnc2c1ncn2CCN1CCOCC1, the cytotoxicity call is reported as “inactive”.
CC(C)NC(=O)N(C)C[C@H]1Oc2cc(C#Cc3cccc(F)c3)ccc2S(=O)(=O)N([C@@H](C)CO)C[C@H]1C was tested, and the cytotoxicity call was “inactive”.
In the case of C[C@H](CO)N1C[C@H](C)[C@H](CN(C)CC2CCCCC2)Oc2c(NC(=O)CCCCCC(=O)Nc3ccccc3N)cccc2C1=O, the cytotoxicity call is reported as “inactive”.
With COc1cccc(-c2ccc3n(c2=O)C[C@H]2[C@H](CO)[C@@H](C(=O)NCC4CC4)[C@@H]3N2S(C)(=O)=O)c1 the cytotoxicity call was “inactive”.
C[C@H]1CN([C@@H](C)CO)C(=O)c2cccc(NC(=O)c3ccc(-c4nccs4)cc3)c2O[C@H]1CN(C)S(C)(=O)=O was tested, and the cytotoxicity call was “inactive”.
In the case of C[C@@H]1CN([C@@H](C)CO)C(=O)c2c(c3ccccc3n2C)-c2ccccc2CO[C@@H]1CN(C)C(=O)N[C@H](C)c1ccccc1, the cytotoxicity call is reported as “inactive”.
In the case of C[C@@H]1CN([C@@H](C)CO)C(=O)c2cc(NC(=O)Nc3ccc(C(F)(F)F)cc3)ccc2O[C@@H]1CN(C)Cc1ccccc1, the cytotoxicity call is reported as “active”.
With C[C@@H]1CN([C@H](C)CO)C(=O)Cc2cc(NC(=O)Nc3ccc(C(F)(F)F)cc3)ccc2O[C@H]1CN(C)C(=O)Nc1ccc2c(c1)OCO2 the cytotoxicity call was “inactive”.
For CCCCCCCCCCCCC[N+](C)(C)Cc1ccccc1.O.[Cl-], the cytotoxicity call was “active”.
In the case of C[C@@H]1CN([C@H](C)CO)C(=O)c2cc(C#CC3(O)CCCC3)cnc2O[C@H]1CN(C)S(=O)(=O)c1cccc(F)c1, the cytotoxicity call is reported as “inactive”.
With CCc1nc2ccc(C(=O)Nc3ccc4c(c3)OCC(=O)N4)cn2c1N(CC)Cc1cccc(Br)c1 the cytotoxicity call was “inactive”.
In the case of COc1ccc(CN(C)C[C@@H]2OCCCC[C@@H](C)Oc3ccc(NS(=O)(=O)c4ccc(F)cc4)cc3C(=O)N([C@H](C)CO)C[C@H]2C)cc1, the cytotoxicity call is reported as “inactive”.
CCc1nn(C)c2c(=O)c(=O)c2n(C)[nH]1 was tested, and the cytotoxicity call was “inactive”.
C[C@@H]1CCCCO[C@@H](CN(C)Cc2ccc(Cl)c(Cl)c2)[C@H](C)CN([C@H](C)CO)C(=O)c2cc(NC(=O)Nc3ccccc3)ccc2O1 was tested, and the cytotoxicity call was “active”.
In the case of COc1ccccc1C#Cc1cnc2c(c1)C(=O)N([C@@H](C)CO)C[C@H](C)[C@H](CN(C)S(=O)(=O)c1cn(C)cn1)O2, the cytotoxicity call is reported as “inactive”.
With COc1ccc(C#Cc2ccc3c(c2)O[C@H](CN(C)C(=O)c2ccccn2)[C@H](C)CN([C@@H](C)CO)S3(=O)=O)cc1 the cytotoxicity call was “active”.
With COc1ccc(NC(=O)N(C)C[C@@H]2OCCCC[C@H](C)Oc3ccc(NC(=O)C4CCCCC4)cc3C(=O)N([C@@H](C)CO)C[C@@H]2C)cc1 the cytotoxicity call was “inactive”.
For C[C@@H]1CCCCO[C@@H](CN(C)CC2CCCCC2)[C@H](C)CN([C@@H](C)CO)C(=O)c2cc(NC(=O)Cc3ccccc3)ccc2O1, the cytotoxicity call was “inactive”.
With COc1ccc(NC(=O)N(C)C[C@H]2Oc3c(NS(=O)(=O)c4cn(C)cn4)cccc3C(=O)N([C@H](C)CO)C[C@@H]2C)cc1 the cytotoxicity call was “inactive”.
In the case of C[C@@H]1CN([C@H](C)CO)C(=O)c2cc(NC(=O)CCN3CCOCC3)ccc2O[C@@H]1CN(C)C(=O)Nc1ccccc1, the cytotoxicity call is reported as “inactive”.
For Cc1ccc(S(=O)(=O)N(C)C[C@@H]2Oc3ccc(NS(=O)(=O)c4cccs4)cc3CC(=O)N([C@H](C)CO)C[C@@H]2C)cc1, the cytotoxicity call was “inactive”.
In the case of COc1ccc(NC(=O)Nc2ccc3c(c2)C(=O)N([C@H](C)CO)C[C@H](C)[C@@H](CN(C)S(=O)(=O)c2cccs2)OCCCC[C@H](C)O3)cc1, the cytotoxicity call is reported as “inactive”.
In the case of NC[C@H]1CN(Cc2ccc(F)cc2)CCO1, the cytotoxicity call is reported as “inactive”.
C[C@H]1CN([C@@H](C)CO)C(=O)Cc2cc(NS(C)(=O)=O)ccc2O[C@@H]1CN(C)C(=O)Nc1ccccc1 was tested, and the cytotoxicity call was “inactive”.
C[C@H]1CN([C@@H](C)CO)C(=O)c2cccc(NC(=O)Nc3cccc4ccccc34)c2O[C@H]1CN(C)C(=O)Nc1ccccc1 was tested, and the cytotoxicity call was “inactive”.
With CON=C(C(=O)NC1C(=O)N2C(C(=O)O)=C(CSC(=O)c3ccco3)CSC12)c1csc(N)n1.Cl (stereo not drawn) the cytotoxicity call was “inactive”.
CN1CCN(C(=O)C[C@H]2C=C[C@H](NS(=O)(=O)c3cccc(F)c3)[C@@H](CO)O2)CC1 was tested, and the cytotoxicity call was “inactive”.
With C[C@@H]1CN([C@H](C)CO)C(=O)c2cc(NC(=O)Nc3ccccc3)ccc2O[C@@H](C)CCCCO[C@@H]1CN(C)Cc1ccccc1 the cytotoxicity call was “active”.
With CC1(C)S[C@H]2[C@@H](NC(=O)[C@@H](N)c3ccccc3)C(=O)N2[C@@H]1C(=O)O the cytotoxicity call was “active”.
